From PubChem
Shiga toxin inh = Shiga toxin inhibition; inhibition, % at 38.7 µM; Vero cells, Shiga toxin protein synthesis inhibition reporter; actives 9.2% (n = 290,000); in the data active = inhibition mostly above about 28%, no sharp cut-off; inactive = mostly below about 43%
LmPK inh = blocks Leishmania mexicana pyruvate kinase activity; purified LmPK, Kinase-Glo ATP luminescence, 1 h; Potency, µM (highest dose often 57.5 µM), usual class: inhibitors; Q27686; AID 1721; actives 0.37% (n = 290,000)
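Pyruvate kinase activity monitored as ATP production (luciferase luminescence). Conditions: 0.1 nM enzyme, 0.5 mM PEP, 0.1 mM ADP, 1 h, RT; normalized against uninhibited and no-enzyme wells.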
FBPA Giardia inh = inhibitors of Giardia lamblia fructose-1,6-bisphosphate aldolase | actives 0.71% (n = 290,000) | purified Giardia FBPA | AID 2451 | Potency, µM (series often up to 59.6 µM), most hits filed as inhibitors; also: nearly all actives have a fitted effect of over 55% in size
Target sequence (A8B2U2 whole entry, looked up): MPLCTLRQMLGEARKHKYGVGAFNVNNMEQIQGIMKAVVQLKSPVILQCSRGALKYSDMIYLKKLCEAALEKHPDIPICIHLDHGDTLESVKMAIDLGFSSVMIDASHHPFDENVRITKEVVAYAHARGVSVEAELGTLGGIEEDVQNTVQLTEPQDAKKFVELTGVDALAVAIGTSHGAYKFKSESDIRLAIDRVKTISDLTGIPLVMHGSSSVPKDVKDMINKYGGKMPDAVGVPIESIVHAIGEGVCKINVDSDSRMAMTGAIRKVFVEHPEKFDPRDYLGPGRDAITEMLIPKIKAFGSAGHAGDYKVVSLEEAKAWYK
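40 nM FBPA preincubated 10 min at RT with compound (up to 57.5 uM final), then substrate plus GAPDH/TPI/NAD/arsenate coupling and diaphorase/resazurin added. Fluorescence read after 20 min at RT, 525/598 nm.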
Cycloheximide cs = affects cycloheximide protein synthesis inhibition readout, counter-screen; cell reporter, cycloheximide protein synthesis inhibition counterscreen; max response, %; actives 12% (n = 300,000); AID 2314; in the data active = max response mostly above about 13%, no sharp cut-off; inactive = mostly below about 14%; also: read at 38.3 µM for the half of the compounds with a filed dose
TbPYK inhibitor = inhibitors of Trypanosoma brucei pyruvate kinase; Q57TT1; TbPYK enzyme, Kinase-Glo Plus ATP luminescence, 45 min; Potency, µM (titrated, usually from 76.8 µM), actives largely listed as inhibitors; actives 0.12% (n = 410,000); AID 624173; also: nearly all actives have a fitted effect of over 50% in size
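Screened from lowest to highest concentration, compounds were pinned into TbPYK/substrate mixtures, and ADP (130 uM final) was added. Plates sat at room temperature for 45 min prior to Kinase-Glo Plus detection by luminescence.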
Sm TGR inh = inhibitors of Schistosoma mansoni thioredoxin glutathione reductase. Q962Y6. purified TGR, DTNB reduction, TNB absorbance 405 nm. Potency, µM (doses to about 114 µM), usual class: inhibitors. actives 3% (n = 360,000); also: nearly all actives have a fitted effect of over 60% in size
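First, TGR (20 nM dispensed) and NADPH were mixed with compound. Second, a 15 min room-temperature incubation followed. Third, further NADPH and then DTNB were added to start the reaction. Finally, TNB absorbance was monitored kinetically.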
Large screens that a line does not name were inactive. Only a selection was taken, and hits are over-represented in it overall. Unless noted, calls follow the shape of the dose curve; as a rule, active = well fitted curve in the direction sought with a large enough effect; inconclusive = small, poorly fitted or top-dose-only effect, or another doubt; inactive = no such curve, though single readings can be large; an effect the other way counts as inactive or inconclusive.

Cc1ccc2nc(SCn3nnc4ccccc4c3=O)[nH]c2c1	Shiga toxin inh 98, Cycloheximide cs 65
Cc1ccc2[nH]c3c(c2c1)CN(C(=O)CN1CC(C)OC(C)C1)CC3 (stereo not drawn)	FBPA Giardia inh inconclusive, Sm TGR inh 40µM
Cc1ccccc1-n1c(O)c(/C=C2/C(c3ccccc3)=Nc3ccccc32)c(=O)[nH]c1=O	Shiga toxin inh 86, Cycloheximide cs 54
S=C(NCc1ccco1)Nc1cccc(Cl)c1	Shiga toxin inh 32, Sm TGR inh inconclusive
Cc1ccc[n+](CC(=O)Nc2nc3ccccc3s2)c1	none (no result: Sm TGR inh)
c1ccc(C2c3[nH]c4ccccc4c3CCN2Cc2cccn2-c2ccccn2)nc1 (stereo not drawn)	Sm TGR inh 50µM
Cc1ccc(/C=N/NC(=O)c2ccncc2)o1	none
CCCn1c(C)nc2c(NC(C)CN(C)C)nc(C)nc21 (stereo not drawn)	none (no result: Shiga toxin inh, LmPK inh, Cycloheximide cs, TbPYK inhibitor, Sm TGR inh)
COC(=O)C1=C(C)N(CCc2ccccc2)C(=O)/C1=C\c1ccco1	Sm TGR inh 45µM
CN1C(=O)c2ccccc2C1=O	none (no result: Shiga toxin inh, LmPK inh, FBPA Giardia inh, Cycloheximide cs, Sm TGR inh)
Cc1csc(B(O)O)c1	none (no result: Shiga toxin inh, LmPK inh, Cycloheximide cs, TbPYK inhibitor, Sm TGR inh)
COc1ccc(NC(=O)c2ccccc2SC)cc1	Shiga toxin inh 67, LmPK inh inconclusive, Cycloheximide cs 54 (no result: Sm TGR inh)
COc1ccc2[nH]c(C)c(C(=O)CN3CCOCC3)c2c1	Sm TGR inh 45µM
COc1ccc(NC(=O)CN2CCN(C3c4ccccc4-c4ccccc43)CC2)cc1	Shiga toxin inh 41.5, Cycloheximide cs 57.3
O=C(c1ccc(-c2cccc([N+](=O)[O-])c2)o1)N1CCN(c2ccc([N+](=O)[O-])cc2)CC1	none (no result: Shiga toxin inh, LmPK inh, FBPA Giardia inh, Cycloheximide cs)
CN(Cc1cnccn1)Cc1nc(Cc2ccccc2Cl)no1	none
O=C(NC(=S)NNC(=O)c1ccccc1O)c1ccc(F)cc1	FBPA Giardia inh inconclusive (no result: Shiga toxin inh)
N#Cc1cnc(Nc2nc3ccccc3o2)nc1-c1ccccc1	none
O=C(NCc1ccc(Cl)cc1Cl)Nc1nc([C@@H]2O[C@H](CO)[C@@H](O)[C@H](O)[C@H]2O)cs1	none (no result: Shiga toxin inh, LmPK inh, FBPA Giardia inh, Cycloheximide cs, Sm TGR inh)
CC(=O)c1ccc(N2C(=O)N(Cc3ccc(F)cc3)c3ccccc3S2(=O)=O)cc1	none (no result: Shiga toxin inh, LmPK inh, FBPA Giardia inh, Cycloheximide cs)
Cc1csc(NC(=O)CSc2ccc(-c3ccccc3)nn2)n1	none
CC(=O)c1c(C)[nH]c(C(=O)Nc2cc(F)ccc2C)c1C	none
O=C(CNC(=O)c1ccccc1F)N/N=C/c1cccnc1	Cycloheximide cs 31
CN(C)C(=O)CCSC(SCCC(=O)O)c1cccc(/C=C/c2ccc3ccc(Cl)cc3n2)c1 (stereo not drawn)	none (no result: Shiga toxin inh, LmPK inh, FBPA Giardia inh, Cycloheximide cs, Sm TGR inh)
Cc1ccc(C(=O)N/N=C\c2cccc(OC(=O)c3cccc(F)c3)c2)cn1	Shiga toxin inh 43.4, Cycloheximide cs 19.9
COc1ccc2cc3cc(C(=O)NCc4ccc5c(c4)OCO5)oc3nc2c1	none
Cc1ccccc1/C=N/NC(=O)c1sccc1C	Shiga toxin inh 66, LmPK inh inconclusive, Cycloheximide cs 38
CCCOc1ccc(C2=NNC(=O)CC2)cc1	Cycloheximide cs 15
CCOc1ccc(CN2CCNC(=O)C2CC(=O)NCc2cc(C)n(C)n2)cc1 (stereo not drawn)	Sm TGR inh inconclusive
CCc1cccc(C)c1NC(=O)C(CC)n1nc(C)c2c(C)n(-c3ccccc3)nc2c1=O (stereo not drawn)	none (no result: Shiga toxin inh, LmPK inh, FBPA Giardia inh, Cycloheximide cs)
O=C(COc1ccc2ccc(=O)oc2c1)Nc1ccc2c(c1)OCCO2	Cycloheximide cs 13.3, Sm TGR inh inconclusive
COc1ccc2cc(C(=O)N3CCN(c4ccc(F)cc4)CC3)[nH]c2c1	none
Cc1cccc(-n2ncc3c(N)ncnc32)c1	Cycloheximide cs 52
CCc1nn(C(C)C(=O)N2CCN(c3ccc(OC)cc3)CC2)c(=O)c2cc3occc3n12 (stereo not drawn)	none
COc1ccccc1N1CCN(Cc2cc(=O)c(OCC(=O)NC3CCCC3)co2)CC1	none (no result: Shiga toxin inh, LmPK inh, FBPA Giardia inh, Cycloheximide cs)
CCOc1ccc(N=CNc2ccc(OCC)cc2)cc1	none
O=C(N/N=C/c1cccc2cccnc12)c1ccccc1O	Shiga toxin inh 84, FBPA Giardia inh inconclusive, Cycloheximide cs 32
Oc1cccc2cc(Nc3ccccc3)cnc12	none (no result: Shiga toxin inh, LmPK inh, FBPA Giardia inh, Cycloheximide cs, Sm TGR inh)
N#C/C(=C\Nc1ccc2c(c1)OCCO2)C(=O)NCc1ccco1	Shiga toxin inh 32
O=C(NNc1ccccc1)c1ccccc1	none (no result: Shiga toxin inh, LmPK inh, FBPA Giardia inh, Cycloheximide cs, Sm TGR inh)
CC(=O)c1sc(NC(=O)c2ccc(Br)o2)nc1C	Shiga toxin inh 34, Cycloheximide cs 38 (no result: FBPA Giardia inh)
C#CCOCCOCCOCCNc1nc(N2CCN(C(=O)[C@H]([C@@H](C)CC)n3cc([C@@H](N)Cc4ccc(O)cc4)nn3)CC2)nc(N2CCN(C(=O)[C@H](CCCCN)n3cc([C@@H](N)CO)nn3)CC2)n1	Sm TGR inh 20µM (no result: TbPYK inhibitor)
Cc1ccc(SCCN2CCC(C)CCC2=O)cc1 (stereo not drawn)	Shiga toxin inh 37.6, Cycloheximide cs 29.2
COc1cccc(NC(=O)Cn2c(=O)n(CCc3ccc(OC)c(OC)c3)c(=O)c3ccccc32)c1	none (no result: Shiga toxin inh, LmPK inh, FBPA Giardia inh, Cycloheximide cs)
COc1cccc(C(C)(O)c2nc(-c3ccc4c(c3)OCO4)cs2)c1 (stereo not drawn)	none (no result: Shiga toxin inh, LmPK inh, FBPA Giardia inh, Cycloheximide cs, Sm TGR inh)
CCOC(=O)C1(Cc2cccc(Cl)c2)CCCN(C(=O)c2cc(C)on2)C1 (stereo not drawn)	Shiga toxin inh 59, Cycloheximide cs 28 (no result: FBPA Giardia inh)
O=C(N/N=C/c1ccco1)c1cnccn1	none
Cc1cccc(-n2nnc(C(=O)NCc3ccccc3)c2N)c1	Cycloheximide cs 12
Cc1ccc(S(=O)(=O)Nc2ccc(-n3cnnn3)cc2)c(C)c1	none (no result: Shiga toxin inh, LmPK inh, FBPA Giardia inh, Cycloheximide cs)
O=c1cc(CN2CCN(Cc3ccccc3)CC2)c2ccc(O)cc2o1	none (no result: FBPA Giardia inh)
Cc1ccc(Cl)cc1N1CCN(C(=O)c2cn(C)c3ccc(S(=O)(=O)N4CCCC4)cc3c2=O)CC1	none (no result: Shiga toxin inh, LmPK inh, FBPA Giardia inh, Cycloheximide cs)
COc1ccc(-c2nc3scc(CCNS(=O)(=O)c4ccc(F)c(C(F)(F)F)c4)n3n2)cc1OC	none (no result: Shiga toxin inh, LmPK inh, FBPA Giardia inh, Cycloheximide cs)
Cc1cc(C(=O)COC(=O)CC2Sc3ccccc3NC2=O)c(C)n1-c1ccccc1 (stereo not drawn)	Shiga toxin inh 49.7, Cycloheximide cs 66.2
COc1cc(OC)cc(-n2nnnc2SCC(=O)Nc2nc3c(s2)CCCC3)c1	none
CCOc1ccc(S(=O)(=O)N2CCN(Cc3nc4ccc(C)cc4o3)CC2)cc1	none (no result: Shiga toxin inh, LmPK inh, FBPA Giardia inh, Cycloheximide cs)
COc1ccccc1C(=O)Nc1cccc2c1CCCC2	none
Cc1ccc(CCNC(=O)Cn2cccc2)cc1	Sm TGR inh 50.1µM
CN(C)c1ccc(/C=N/NC(=O)c2cc(-c3ccc4c(c3)OCO4)n[nH]2)cc1	Shiga toxin inh 60, Cycloheximide cs 31
Cc1cc(C(=O)NCc2ccc3c(c2)OCO3)ccc1[N+](=O)[O-]	Cycloheximide cs 25
CC1CCN(CC(=O)Nc2ccc(Cl)cc2[N+](=O)[O-])CC1	Cycloheximide cs 17.9
CC(C)c1ccc2c(c1)-c1ccccc1S(=O)(=O)N2CC(=O)N1CCCCC1	Sm TGR inh inconclusive (no result: Shiga toxin inh, LmPK inh, FBPA Giardia inh, Cycloheximide cs)
Cc1ccc(CCNC(=O)NC(C)(C)C)cc1	Shiga toxin inh 68.7, Cycloheximide cs 29.9
